Screening results as filed in PubChem BioAssay.
Shown are actives, neighbours in structure and some others; about 12% of the full set was active somewhere.
CHOP inhibitor = CHOP inhibition in unfolded protein response | CHO-K1 CHOP-promoter luciferase, tunicamycin-induced, 15-18 h | inhibition, % at 10 µM | 3.8% of 220,000 active | AID 2732;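 active = compounds that reduced the stress-induced luciferase reporter signal by more than about 70% of percent inhibition, limit read from the data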;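 also: 0% = tunicamycin plus vehicle and 100% = wells without tunicamycin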
Arbovirus inh = antivirals against arbovirus infection | arbovirus infection cell-based antiviral screen | inhibition, % at 10 µM | 0.37% of 200,000 active; in the data active = inhibition above about 30%
WT yeast gro inh = growth inhibition of WT yeast, mitochondrial fusion screen; mitochondrial fusion phenotypic screen, WT strain; inhibition, % at 10 µM; 2.1% of 190,000 active; AID 1362; in the data active = inhibition above about 58%; tested in S. cerevisiae
Lmaj promast = Leishmania major promastigote growth inhibition. AID 1063. inhibition, % at 10 µM. 9% of 200,000 active. Leishmania major promastigotes, resazurin fluorescence viability; in the data active = inhibition above about 50%;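 also: promastigotes grown with compound for 44 hours at 28 °C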
Numbers without * were called inactive; / = no result given.

SMILES	CHOP inhibitor	Arbovirus inh	WT yeast gro inh	Lmaj promast
C/C(=N\NC(=O)COc1ccc(C)cc1Br)c1cc([N+](=O)[O-])cs1	63.1	-29.1	4.5	59.0*
CN(CC(=O)NCc1ccccc1)S(=O)(=O)c1cnc[nH]1	9.8	0.7	7.3	-3.4
Cc1cccc(C)c1N(Cc1ccccc1F)S(C)(=O)=O	-6.2	5.3	-10.7	1.6
COCCNC(=S)N1CCC(c2nc(-c3ccc(F)cc3)no2)CC1	14.1	26.2	-5.4	-12.7
CCOC(=O)c1c(NC(=O)CSc2nnc(-c3ccncc3)n2Cc2ccco2)sc(C)c1C	26.5	-11.1	31.1	56.5*
Cc1ccc(C)c(Cn2c(=O)n(CCCC(=O)NCc3ccco3)c(=O)c3ccccc32)c1	43.5	-16.9	-2.0	-3.4
CCN(CC)P(=O)(Nc1ccc(C)cc1Br)c1ccc(N(C)C)cc1NC(=O)c1ccco1 (centres undefined)	10.7	-22.4	60.2*	64.9*
O=C(Nc1nnc(-c2ccc3c(c2)CCCC3)o1)c1ccccc1	100.5*	-17.3	74.7*	96.3*
Cc1nc2ccc(NC(=O)c3ccc([N+](=O)[O-])cc3[N+](=O)[O-])cc2s1	-8.4	-5.1	22.2	99.6*
Cc1cc(-c2csc(NCc3ccccc3)n2)c(C)n1C	20.1	8.1	4.8	16.4
Cc1onc(-c2c(F)cccc2Cl)c1C(=O)NC(=S)NC1CCS(=O)(=O)C1 (centres undefined)	-25.6	4.1	-6.5	-8.6
O=C1[C@H]2[C@@H](C(=O)N1c1cccc3ccccc13)C1(C(=O)c3ccccc3C1=O)N1CCC[C@@H]21	15.1	-6.7	-1.9	3.4
COC(=O)c1ccc(N=NNc2cccc(Br)c2)cc1	90.9*	8.1	21.3	-6.7
O=C(CCC(=O)Nc1ccccc1)N/N=C/C=C/c1ccccc1	19.4	-2.0	-9.1	-6.3
CCCOc1ccc(-c2nnn(CC(=O)c3c[nH]c4ccccc34)n2)cc1	84.7*	-2.5	-7.4	0.5
O=C(CN(C(=O)CSc1nc2ccccc2o1)c1ccccc1F)NC1CCCCC1	7.7	-3.6	-11.2	65.4*
Cc1cccc(N(CC(=O)N/N=C/c2cc([N+](=O)[O-])ccc2Cl)S(C)(=O)=O)c1C	0.0	9.7	-22.0	86.4*
FC(F)(F)c1ccccc1-n1ccnc1	5.3	/	/	/
CC(C)(C)c1ccc(N2C(=O)CSC2c2cccnc2)cc1 (centres undefined)	-3.7	/	/	/
CCOC(=O)c1cc(CC)sc1NC(=O)Cc1ccsc1	75.5*	1.8	31.3	10.2
C#CC[N+](C)(C)CCCCCCCCCC	0.8	-29.0	9.3	58.1*
COc1ccc(NC(C)c2cc(Cl)ccc2O)cc1 (centres undefined)	31.8	-24.4	-7.3	8.1
Cc1cc(NCCCCO)n2c(nc3ccccc32)c1C#N	-12.2	1.1	24.0	11.0
Cc1ccc(NC(=S)NNC(=O)c2nnn(-c3ccccc3)c2C)cc1	-1.8	-6.8	0.6	-3.7
COc1cc(NC(=S)NCc2cccnc2)cc(OC)c1	-19.1	2.4	-18.6	95.8*
SMILES	CHOP inhibitor	Arbovirus inh	WT yeast gro inh	Lmaj promast
Cc1ccc2c(c1)nc(-n1nc(C)cc1C)c1nnnn12	2.2	9.5	9.2	7.3
Nc1nccc(-c2ccc(-n3cnc4ccccc43)cc2)n1	57.4	10.3	-4.1	6.5
CCOc1ccc(-c2cc(C(=O)NCCCN3CCN(CC)CC3)c3ccccc3n2)cc1	-16.1	-22.2	11.1	25.3
C/C(CC(=O)Nc1ccc(OCc2ccccc2)cc1)=N\NC(=O)C(=O)Nc1ccc(C)c(Cl)c1	-1.9	-14.9	-3.0	-7.5
CC(SC1=NCCS1)C(=O)Nc1nnc(-c2ccc(Cl)cc2)s1 (centres undefined)	87.3*	11.2	32.4	22.2
CN1CCN(CCCNC(=O)c2cc3c(=O)n(C)c4ccccc4c3s2)CC1	22.4	15.6	8.8	97.8*
Cc1ccc(N2C(N)=C(C#N)C(c3cccs3)C3=C2CC(C)(C)CC3=O)cc1 (centres undefined)	13.3	-11.5	-3.3	98.2*
CCn1c2ccccc2c2nc3cc(OC)c(OC)cc3nc21	-18.5	-5.4	-15.4	73.3*
CC(=O)c1cccc(NC(=O)C(=O)Nc2cccc3ccccc23)c1	-13.6	-10.4	3.6	-5.9
CC1CCCN(c2nc3ccccc3nc2C(C#N)C(=O)OC2CCCCC2)C1 (centres undefined)	13.2	-12.8	45.8	60.7*
CC(NC(=O)CCN1C(=O)c2ccccc2C1=O)c1ccc2c(c1)CCCC2 (centres undefined)	27.8	-0.8	10.9	-3.4
Cc1ccc(-n2c(SCc3cn4ccsc4n3)nc3ccccc3c2=O)cc1	-15.9	-5.9	11.8	85.0*
CCC(C)(C)NC(=S)Nc1ccc(-c2nc3ccc(C)cc3s2)cc1	32.3	-20.1	1.8	74.7*
C/C(=N\NC(N)=S)C12CC3CC(CC(C3)C1)C2	50.7	-9.6	12.2	100.5*
COc1ccc(C(=O)c2ccccc2)c2c(O)ccc(C(=O)c3ccccc3)c12	85.9*	20.2	8.9	9.3
COc1ccc(C)cc1-n1nnnc1SCC(=O)Nc1cc(C)on1	22.7	-6.8	-23.8	-0.8
Cc1c(C(=O)Nc2ccc(Br)cc2)cnn1C	1.5	1.3	-2.1	-9.6
CC(C)(C)C(=O)N1CCN(c2nc3ccccc3o2)CC1	-17.9	-2.0	6.5	4.6
Cc1ccc(CSc2nnc3c(n2)OC2(Nc4ccccc4-3)C(=O)Nc3ccc(F)cc32)cc1 (centres undefined)	11.7	3.6	70.5*	3.6
Cc1ccc(C)c(S(=O)(=O)NCCCN2CCOCC2)c1	-25.8	6.8	20.5	35.4
CCc1ccc(NC(=O)CSc2nnc(-c3cccs3)n2CC)cc1	2.2	-2.2	4.5	1.4
CCOC(=O)c1c(C)n(-c2ccc(C)cc2)c2ccc(OCC(O)CN3CCN(C)CC3)cc12 (centres undefined)	16.4	-33.9	92.3*	100.3*
O=C1CSC(c2cn(-c3ccccc3)nc2-c2cc3ccccc3o2)N1Cc1ccccc1 (centres undefined)	-7.0	-5.2	30.6	78.8*
Nc1nc(NCc2ccco2)nc(Nc2ccccc2)c1[N+](=O)[O-]	20.2	/	/	/
COc1cccc(OCCCN2CCN(S(=O)(=O)c3ccc(NC(C)=O)cc3)CC2)c1	11.3	6.4	-5.3	67.6*
SMILES	CHOP inhibitor	Arbovirus inh	WT yeast gro inh	Lmaj promast
Cc1ccc(S(=O)(=O)N2c3cc(C)ccc3OCC2C(C)(C)C)cc1 (centres undefined)	37.0	-16.1	68.8*	1.1
CCN(CC)CCNC(=O)CSc1c2c(nc3cc(Cl)ccc13)CCCC2	-22.1	-33.4	-7.6	100.6*
Cc1ccc(O)c(C(CC(=O)NC(C)C)c2ccccc2)c1 (centres undefined)	10.8	0.1	5.3	6.6
CC(=O)OC(COc1ccccc1)Cn1cnc2cc(C)c(C)cc21 (centres undefined)	-18.3	3.0	10.8	6.1
CCN(CC(=O)Nc1ccc(NC(C)=O)cc1)c1ccc(C(F)(F)F)cn1	22.6	0.8	-11.7	-6.8
O=C(CCCc1nc2ccccc2s1)Nc1ccc(N2CCOCC2)cc1	0.9	-18.6	-6.9	9.3
Cn1c(=O)c2c([nH]c(OCc3ccc(Cl)cc3Cl)[n+]2Cc2ccc(F)cc2)n(C)c1=O	37.8	/	/	/
COc1ccc(NC(=O)c2sccc2C)cn1	-19.0	-2.2	-0.5	-4.4
O=C1CC(N(CCc2ccccc2)C(=S)Nc2ccccc2)C(=O)N1c1ccccc1 (centres undefined)	36.7	-42.7	70.8*	29.4
Cc1cccc(CN(CC(=O)N/N=C/c2cccs2)S(=O)(=O)c2ccc(Cl)cc2)c1	77.5*	-33.4	49.7	93.4*
CN(C)C(CNC(=O)c1cc(S(=O)(=O)N(C)c2ccccc2)ccc1Cl)c1cccs1 (centres undefined)	28.8	0.5	-3.3	10.9
